Experimental data as given in ChEMBL document CHEMBL3988442, “University of Dundee, Small-Polar-MMV Screening Library” (2021).
Among all 48,000 compounds or so, about 13,000 (27%) showed an effect of 50% or more. The list shows a part of the results.

These compounds were tested on Wolbachia pipientis (assay: Anti-Wolbachia Cell-Based Screen). Settings: 5 µM.
Type: functional
Parameters: scale not given: in the data most compounds retested in dose-response had high values
With `Cc1cc(CN2C[C@@H]3CCCO[C@@H]3[C@H](NS(C)(=O)=O)C2)no1.O=C(O)C(F)(F)F` the “Percent Effect” value was -7.292%.
With `Cc1ccccc1CC(=O)N1CCN(C2CCOC2=O)CC1` (stereo not given) the “Percent Effect” value was 5.646%.
For `Cc1ncccc1OCC(=O)N1CCN[C@H]2CS(=O)(=O)C[C@H]21`, the “Percent Effect” value was -3.722%.
`Cc1cc(C)nc(C2CCCNC2)n1.Cl.Cl` (stereo not given) was tested, and the “Percent Effect” value was 131.4%.
In the case of `CN(C)c1ncc2c(n1)C1(CCN(Cc3ccccc3)C1)COC2.O=C(O)C(F)(F)F` (stereo not given), the “Percent Effect” value is reported as -5.323%.
With `CCn1ccnc1CN1CCCN(C(=O)Cc2ccc(F)cc2)CC1` the “Percent Effect” value was 115.9%.
With `c1cc(CN2CCO[C@@H]3CNC[C@@H]32)co1` the “Percent Effect” value was -20.72%.
In the case of `COCCN1C[C@H]2CCC[C@@H](CNc3ncccn3)[C@H]2C1.O=C(O)C(F)(F)F.O=C(O)C(F)(F)F`, the “Percent Effect” value is reported as 1.407%.
`CCc1ocnc1C(=O)N1CCC2(CC1)OCC(C)O2` (stereo not given) was tested, and the “Percent Effect” value was -17.17%.
For `CCN1CCC12CCN(C(=O)c1cc(C)on1)C2.O=C(O)C(F)(F)F` (stereo not given), the “Percent Effect” value was -17.49%.
`COc1cc(N2CCC[C@]3(C(=O)O)CN(C(C)C)C[C@@H]3C2)ncn1.O=C(O)C(F)(F)F` was tested, and the “Percent Effect” value was 8.121%.
With `COCCN1C[C@@H]2COC[C@@H](CC(=O)NCc3cccnc3)[C@@H]2C1.O=C(O)C(F)(F)F.O=C(O)C(F)(F)F` the “Percent Effect” value was 24.5%.
In the case of `O=C(Cc1ccsc1)N1C[C@@H]2OCCN(CC3CC3)[C@@H]2C1.O=C(O)C(F)(F)F`, the “Percent Effect” value is reported as -8.837%.
In the case of `CN(C)C(=O)COC[C@@]12CCC[C@@H]1CNC2.O=C(O)C(F)(F)F`, the “Percent Effect” value is reported as -7.185%.
For `Cc1noc(C)c1CN1C[C@@H]2CCCO[C@@H]2[C@H](NS(C)(=O)=O)C1.O=C(O)C(F)(F)F`, the “Percent Effect” value was -5.766%.
In the case of `CC(=O)N1CCC2(CN(CC3CCCC3)C2)C1.O=C(O)C(F)(F)F`, the “Percent Effect” value is reported as -16.93%.
In the case of `Cc1nocc1C(=O)N1CCOC2(COCCN(CC3CC3)C2)C1` (stereo not given), the “Percent Effect” value is reported as 116%.
With `Cc1cccc(CN2C(=O)CC[C@H]3[C@@H]2CCN3CC(=O)N(C)C)n1.O=C(O)C(F)(F)F.O=C(O)C(F)(F)F` the “Percent Effect” value was 6.381%.
`Cc1cc(CN2C[C@@H]3CN(C(=O)c4ccco4)CCO[C@@H]3C2)no1.O=C(O)C(F)(F)F` was tested, and the “Percent Effect” value was -7.73%.
In the case of `c1cncc(C(Cn2cnnc2)N2CCOCC2)c1` (stereo not given), the “Percent Effect” value is reported as 3.663%.
With `CCCN1CCN(C(=O)c2cncnc2C)[C@H]2CS(=O)(=O)C[C@H]21` the “Percent Effect” value was 18.46%.
In the case of `Cc1nnc([C@H]2CC[C@@H]3[C@@H](CCN3Cc3c(C)noc3C)O2)o1`, the “Percent Effect” value is reported as 0.6834%.
`Cc1ccc(C(=O)N2C[C@H]3CN(Cc4csc(C)n4)C[C@H]3C2)cn1` was tested, and the “Percent Effect” value was 93.97%.
In the case of `CC(C(=O)N(C)C)N1CCCN(C(=O)Oc2ccccc2)CC1` (stereo not given), the “Percent Effect” value is reported as -7.894%.
`O=C(Cn1ccc2c(Cl)cccc21)N1CCC2(CC1)OCCO2` was tested, and the “Percent Effect” value was 11.16%.
`CC(C)n1[nH]c(=O)c2c1NC(=O)CSC2c1cccc(OCC(N)=O)c1` (stereo not given) was tested, and the “Percent Effect” value was 107.3%.
With `Cc1cc(CN2CC[C@H]3C[C@@H](c4nc(C5CC5)cs4)O[C@@H]3C2)no1` the “Percent Effect” value was 106.4%.
`Cc1nc(CN2CCC3(C2)CN(C(=O)c2conc2C)C3)cs1` was tested, and the “Percent Effect” value was 97.08%.
`O=c1c2ccccc2cnn1Cc1cncn1C1CC1` was tested, and the “Percent Effect” value was 94.68%.
`CCCn1cc(C(=O)NCCCC(N)=O)c2ccccc21` was tested, and the “Percent Effect” value was 15.02%.
In the case of `CCNC(=O)[C@H]1CN(Cc2ccccc2)C[C@@H]1C(=O)c1ccccc1`, the “Percent Effect” value is reported as 155%.
For `CN(C)CCOCc1cncc2c1CCN(C1CCOC1)C2.O=C(O)C(F)(F)F.O=C(O)C(F)(F)F.O=C(O)C(F)(F)F` (stereo not given), the “Percent Effect” value was 106.1%.
For `Cc1noc(C)c1CN1CCOC2(CCCN(c3nccs3)C2)C1` (stereo not given), the “Percent Effect” value was -30.09%.
With `O=C(C1CCCCC1)N1CCC2(CC1)OCCO2` the “Percent Effect” value was 92.72%.
With `Cn1ccnc1CN1CC[C@H]2CO[C@H](CNc3ncccn3)[C@H]2C1.O=C(O)C(F)(F)F.O=C(O)C(F)(F)F.O=C(O)C(F)(F)F` the “Percent Effect” value was 100.8%.
With `Cn1cc(CN2C[C@H]3CCC[C@@H](CNc4ncccn4)[C@H]3C2)cn1.O=C(O)C(F)(F)F` the “Percent Effect” value was 111.9%.
`Cc1ccc(N2CCC3(CCCN3Cc3ccn(C)n3)CC2)nn1.O=C(O)C(F)(F)F` was tested, and the “Percent Effect” value was 10.32%.
With `CN(C)CCN(Cc1ccco1)C(=O)Cc1cn2ccsc2n1` the “Percent Effect” value was 1.866%.
`Cc1nc(CN2CCO[C@H]3CN(C(=O)c4ccncc4)C[C@H]32)cs1` was tested, and the “Percent Effect” value was 6.304%.
`CCN1CCN(C)C(=O)C12CCN(C(=O)Cc1ccccn1)CC2.O=C(O)C(F)(F)F` was tested, and the “Percent Effect” value was 105.5%.
`CCO[C@@H]1CC[C@H]2[C@H]1OCCN2Cc1ccoc1.O=C(O)C(F)(F)F` was tested, and the “Percent Effect” value was 96.95%.
`Cc1ncsc1CN1C[C@@H]2CN(Cc3cccnc3)CCO[C@@H]2C1` was tested, and the “Percent Effect” value was -8.283%.
For `CN(C)C(=O)CN1CCCC12CCCN(c1ncc(F)cn1)C2.O=C(O)C(F)(F)F` (stereo not given), the “Percent Effect” value was 0.08141%.
`COCCN1CCC2(C1)CN(c1ncc(F)cn1)C2.O=C(O)C(F)(F)F` was tested, and the “Percent Effect” value was 4.032%.
With `Cc1ncc(CN2CCC3(CCCN(CC4CCC4)C3)C2)cn1` (stereo not given) the “Percent Effect” value was 97.43%.
In the case of `CS(=O)(=O)NCc1cncc2c1CCN(CC1CCOC1)C2.Cl.Cl` (stereo not given), the “Percent Effect” value is reported as -2.425%.
In the case of `COCCN1CCCC12CCN(Cc1cccnc1OC)CC2.O=C(O)C(F)(F)F.O=C(O)C(F)(F)F`, the “Percent Effect” value is reported as -1.646%.
For `Cc1ccccc1C1(CN)CCOCC1`, the “Percent Effect” value was 1.37%.
`O=C(Cc1csc(-c2ncccn2)n1)N1CCN2CCCCC2C1` (stereo not given) was tested, and the “Percent Effect” value was 6.768%.
For `O=S(=O)(NC[C@H]1C[C@@H]2CCN1C[C@@H]2CN1CCOCC1)c1ccccc1`, the “Percent Effect” value was -10.01%.
For `CN1C[C@@H]2COC[C@]2(C(=O)NCc2cccs2)C1`, the “Percent Effect” value was -12.7%.
In the case of `CN1CCC(N(C)c2ccccc2CNCc2ccco2)CC1`, the “Percent Effect” value is reported as 13.84%.
For `Cl.Cl.Fc1ccc2c(c1)C1(CCNCC1)CC2NC1CC1` (stereo not given), the “Percent Effect” value was 108.3%.
With `COc1ccc(F)cc1C(=O)C1CCCN(Cc2ccc(C)s2)C1` (stereo not given) the “Percent Effect” value was -15.99%.
`Cn1cc(CN2C[C@@H]3CCC[C@@H](OCc4cccnc4)[C@@H]3C2)cn1` was tested, and the “Percent Effect” value was 52.17%.
